From the supplement of paper PMC10849652
The full data set covers some 8,800 targets. This sample favours those with a hit. About 0.5% of all pairs of compound and target were hits.

Legend:
Test in all cases: log2 fold change, soluble protein after heating vs DMSO (PISA); higher = thermal stabilisation; K562 lysate, 10 uM; active = over 0.2 and 3.5 SD of the protein, either way, in both replicates (recomputed)
alvocidib = compound: CN1CC[C@H](c2c(O)cc(O)c3c(=O)cc(-c4ccccc4Cl)oc23)[C@H](O)C1 [alvocidib]
How it was run: (§1)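 Soluble protein was defined as the supernatant remaining after 21,000xg for 90 min, following pooling of heated aliquots and adjustment to 0.5% NP-40 at 4°C. Before that, crude K562 extract at 1 mg/mL protein in PBS pH 7.4 with 1 mM MgCl2 was treated with 10 μM compound for 30 min and heated for 3 min across 48°C-58°C. Quantification used TMTpro 16plex LC-MS/MS with channel sums equalised, and values are log-two fold changes in thermal stability relative to solvent controls from duplicates.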

Tubastatin A = compound: CN1CCc2c(c3ccccc3n2Cc2ccc(C(=O)NO)cc2)C1 [Tubastatin A]
How it was run: as §1

[1] = compound: CNC(=O)C1=CC=CC=C1NC2=NC(=NC=C2Cl)NC3=C(C=C(C=C3)N4CCOCC4)OC
How it was run: as §1

defactinib = compound: CNC(=O)c1ccc(Nc2ncc(C(F)(F)F)c(NCc3nccnc3N(C)S(C)(=O)=O)n2)cc1 [defactinib]
How it was run: as §1

[2] = compound: CNc1nc(-c2ccc3c(N)n[nH]c3c2)cc(N2C[C@@H](C(=O)NC3CCCCC3)CC[C@H]2C)n1
How it was run: as §1

encorafenib = compound: COC(=O)N[C@@H](C)CNc1nccc(-c2cn(C(C)C)nc2-c2cc(Cl)cc(NS(C)(=O)=O)c2F)n1 [encorafenib]
How it was run: as §1

[3] = compound: COC(=O)[C@H](CCSC)NC(=O)C1=C(C=C(C=C1)NC[C@H](CS)N)C2=CC=CC=C2
How it was run: as §1

alisertib = compound: COc1cc(Nc2ncc3c(n2)-c2ccc(Cl)cc2C(c2c(F)cccc2OC)=NC3)ccc1C(=O)O [alisertib]
How it was run: as §1

[4] = compound: COc1cc2nc(-c3cc(F)ccc3O)nc(N[C@@H]3CNC[C@H]3C(C)(C)O)c2cc1OC
How it was run: as §1

gefitinib = compound: COc1cc2ncnc(Nc3ccc(F)c(Cl)c3)c2cc1OCCCN1CCOCC1 [gefitinib]
How it was run: as §1

lapatinib = compound: CS(=O)(=O)CCNCc1ccc(-c2ccc3ncnc(Nc4ccc(OCc5cccc(F)c5)c(Cl)c4)c3c2)o1 [lapatinib]
How it was run: as §1

pictilisib = compound: CS(=O)(=O)N1CCN(Cc2cc3nc(-c4cccc5[nH]ncc45)nc(N4CCOCC4)c3s2)CC1 [pictilisib]
How it was run: as §1

crizotinib = compound: C[C@@H](Oc1cc(-c2cnn(C3CCNCC3)c2)cnc1N)c1c(Cl)ccc(F)c1Cl [crizotinib]
How it was run: as §1

[5] = compound: C[C@H](C1=CC=C(C=C1)C(=O)NC2=C3C=CNC3=NC=C2)N
How it was run: as §1

duvelisib = compound: C[C@H](Nc1ncnc2nc[nH]c12)c1cc2cccc(Cl)c2c(=O)n1-c1ccccc1 [duvelisib]
How it was run: as §1

gandotinib = compound: Cc1cc(Nc2cc(CN3CCOCC3)c3nc(C)c(Cc4ccc(Cl)cc4F)n3n2)n[nH]1 [gandotinib]
How it was run: as §1

tozasertib = compound: Cc1cc(Nc2cc(N3CCN(C)CC3)nc(Sc3ccc(NC(=O)C4CC4)cc3)n2)n[nH]1 [tozasertib]
How it was run: as §1

doramapimod = compound: Cc1ccc(-n2nc(C(C)(C)C)cc2NC(=O)Nc2ccc(OCCN3CCOCC3)c3ccccc23)cc1 [doramapimod]
How it was run: as §1

bafetinib = compound: Cc1ccc(NC(=O)c2ccc(CN3CC[C@H](N(C)C)C3)c(C(F)(F)F)c2)cc1Nc1nccc(-c2cncnc2)n1 [bafetinib]
How it was run: as §1

[6] = compound: Cc1cccc(CC(=O)N2CCc3c2ccc(-c2cn(C)c4ncnc(N)c24)c3F)n1
How it was run: as §1

Measured: log2 fold change

PEF1 (UniProt Q9UBV8)
Chain of UniProt Q9UBV8 (Q9UBV8 whole entry, looked up): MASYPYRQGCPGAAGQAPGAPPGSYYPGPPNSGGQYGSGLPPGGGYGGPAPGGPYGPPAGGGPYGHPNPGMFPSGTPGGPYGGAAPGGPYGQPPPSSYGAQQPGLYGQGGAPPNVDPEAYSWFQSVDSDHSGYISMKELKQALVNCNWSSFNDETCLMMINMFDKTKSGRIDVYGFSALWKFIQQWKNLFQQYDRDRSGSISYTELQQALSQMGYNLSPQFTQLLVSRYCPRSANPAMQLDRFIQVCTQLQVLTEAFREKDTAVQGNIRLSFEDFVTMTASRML
inactive: alvocidib 0.027 | Tubastatin A 0.097 | [1] 0.029 | defactinib 0.087 | [2] 0.029 | encorafenib 0.039 | [3] -0.034 | alisertib -0.017 | [4] 0.029 | gefitinib -0.02 | lapatinib 0.019 | pictilisib 0.041 | crizotinib -0.002 | [5] 0.051 | duvelisib -0.004 | gandotinib -0.055 | tozasertib 0.032 | doramapimod -0.01 | bafetinib -0.027 | [6] 0.051

PTGES2 (UniProt Q9H7Z7)
Chain of UniProt Q9H7Z7 (Q9H7Z7 whole entry, looked up): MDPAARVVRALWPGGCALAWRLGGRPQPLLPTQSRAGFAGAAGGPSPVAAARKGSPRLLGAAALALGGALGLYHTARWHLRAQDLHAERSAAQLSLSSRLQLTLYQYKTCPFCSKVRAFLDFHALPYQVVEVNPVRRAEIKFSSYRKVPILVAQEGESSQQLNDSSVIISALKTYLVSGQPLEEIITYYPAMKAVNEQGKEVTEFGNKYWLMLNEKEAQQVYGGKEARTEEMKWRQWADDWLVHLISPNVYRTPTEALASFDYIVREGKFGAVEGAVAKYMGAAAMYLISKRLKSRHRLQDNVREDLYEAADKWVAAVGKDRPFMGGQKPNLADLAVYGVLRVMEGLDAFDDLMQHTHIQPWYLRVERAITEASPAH
inactive: alvocidib 0.015 | Tubastatin A -0.169 | [1] 0.122 | defactinib -0.075 | [2] 0.322 | encorafenib -0.127 | [3] 0.098 | alisertib -0.026 | [4] -0.248 | gefitinib 0.245 | pictilisib 0.153 | crizotinib -0.052 | [5] -0.013 | duvelisib 0.029 | gandotinib 0.236 | tozasertib 0.329 | doramapimod 0.341 | bafetinib 0.176 | [6] 0.009
active: lapatinib 0.637

PTPN7 isoform 3 (UniProt P35236)
Chain of UniProt P35236 (P35236 whole entry, looked up): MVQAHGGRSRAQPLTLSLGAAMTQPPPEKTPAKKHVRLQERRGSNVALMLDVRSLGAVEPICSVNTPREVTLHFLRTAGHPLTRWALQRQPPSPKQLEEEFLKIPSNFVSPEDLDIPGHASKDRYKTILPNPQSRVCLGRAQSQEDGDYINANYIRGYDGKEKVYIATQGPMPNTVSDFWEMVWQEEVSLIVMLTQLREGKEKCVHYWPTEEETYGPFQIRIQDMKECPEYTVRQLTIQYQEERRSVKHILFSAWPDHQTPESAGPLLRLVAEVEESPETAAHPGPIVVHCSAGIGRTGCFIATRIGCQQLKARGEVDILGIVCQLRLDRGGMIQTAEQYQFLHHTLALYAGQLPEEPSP
inactive: alvocidib -0.082 | Tubastatin A -0.138 | [1] 0.057 | defactinib 0.017 | [2] 0.038 | encorafenib -0.051 | [3] 0.122 | alisertib 0.021 | [4] -0.023 | gefitinib -0.025 | lapatinib -0.025 | pictilisib -0.04 | crizotinib 0.043 | [5] -0.028 | duvelisib -0.006 | gandotinib 0.056 | tozasertib 0 | doramapimod 0.007 | bafetinib 0.036 | [6] 0.115

PCBD2 (UniProt Q9H0N5)
Chain of UniProt Q9H0N5 (Q9H0N5 whole entry, looked up): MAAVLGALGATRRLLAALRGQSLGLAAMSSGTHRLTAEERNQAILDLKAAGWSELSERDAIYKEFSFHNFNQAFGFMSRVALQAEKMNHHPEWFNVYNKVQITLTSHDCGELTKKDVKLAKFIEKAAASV
inactive: alvocidib -0.124 | Tubastatin A 0.012 | [1] 0.01 | defactinib -0.045 | [2] -0.059 | encorafenib -0.008 | [3] -0.039 | alisertib 0.058 | [4] 0.031 | gefitinib 0.071 | lapatinib -0.014 | pictilisib -0.009 | crizotinib -0.051 | duvelisib 0.028 | gandotinib 0.141 | tozasertib 0.031 | doramapimod 0.008 | bafetinib -0.063 | [6] 0.096
active: [5] -0.228

PFKP (UniProt Q01813)
Chain of UniProt Q01813 (Q01813 whole entry, looked up): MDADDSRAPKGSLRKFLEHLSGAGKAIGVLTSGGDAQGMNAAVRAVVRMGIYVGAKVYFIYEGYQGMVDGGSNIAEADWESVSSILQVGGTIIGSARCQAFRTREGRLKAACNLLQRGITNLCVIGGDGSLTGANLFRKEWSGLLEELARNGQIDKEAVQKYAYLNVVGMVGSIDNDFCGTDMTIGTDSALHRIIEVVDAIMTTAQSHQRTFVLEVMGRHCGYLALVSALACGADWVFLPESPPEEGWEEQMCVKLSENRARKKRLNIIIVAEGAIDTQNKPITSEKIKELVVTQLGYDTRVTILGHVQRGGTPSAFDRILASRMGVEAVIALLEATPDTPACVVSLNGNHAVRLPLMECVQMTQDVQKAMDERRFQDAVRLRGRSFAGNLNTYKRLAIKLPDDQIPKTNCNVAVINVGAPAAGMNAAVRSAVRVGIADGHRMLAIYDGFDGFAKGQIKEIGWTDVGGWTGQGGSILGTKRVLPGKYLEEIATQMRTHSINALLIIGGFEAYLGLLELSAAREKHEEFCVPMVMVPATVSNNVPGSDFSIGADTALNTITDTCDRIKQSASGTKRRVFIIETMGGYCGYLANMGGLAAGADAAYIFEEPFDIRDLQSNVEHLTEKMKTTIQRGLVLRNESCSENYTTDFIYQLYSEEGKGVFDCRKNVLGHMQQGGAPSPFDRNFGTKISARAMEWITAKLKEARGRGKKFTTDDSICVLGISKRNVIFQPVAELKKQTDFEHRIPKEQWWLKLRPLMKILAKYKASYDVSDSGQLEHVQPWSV
inactive: alvocidib 0.019 | Tubastatin A 0.031 | [1] 0.029 | defactinib -0.009 | [2] -0.016 | encorafenib -0.041 | [3] -0.001 | alisertib -0.004 | [4] 0.009 | gefitinib -0.006 | lapatinib -0.011 | pictilisib -0.014 | crizotinib 0.014 | [5] 0.033 | duvelisib -0.02 | gandotinib -0.034 | tozasertib -0.012 | doramapimod -0.015 | bafetinib 0.005 | [6] -0.012

PIK3R1 (UniProt P27986)
Chain of UniProt P27986 (P27986 whole entry, looked up): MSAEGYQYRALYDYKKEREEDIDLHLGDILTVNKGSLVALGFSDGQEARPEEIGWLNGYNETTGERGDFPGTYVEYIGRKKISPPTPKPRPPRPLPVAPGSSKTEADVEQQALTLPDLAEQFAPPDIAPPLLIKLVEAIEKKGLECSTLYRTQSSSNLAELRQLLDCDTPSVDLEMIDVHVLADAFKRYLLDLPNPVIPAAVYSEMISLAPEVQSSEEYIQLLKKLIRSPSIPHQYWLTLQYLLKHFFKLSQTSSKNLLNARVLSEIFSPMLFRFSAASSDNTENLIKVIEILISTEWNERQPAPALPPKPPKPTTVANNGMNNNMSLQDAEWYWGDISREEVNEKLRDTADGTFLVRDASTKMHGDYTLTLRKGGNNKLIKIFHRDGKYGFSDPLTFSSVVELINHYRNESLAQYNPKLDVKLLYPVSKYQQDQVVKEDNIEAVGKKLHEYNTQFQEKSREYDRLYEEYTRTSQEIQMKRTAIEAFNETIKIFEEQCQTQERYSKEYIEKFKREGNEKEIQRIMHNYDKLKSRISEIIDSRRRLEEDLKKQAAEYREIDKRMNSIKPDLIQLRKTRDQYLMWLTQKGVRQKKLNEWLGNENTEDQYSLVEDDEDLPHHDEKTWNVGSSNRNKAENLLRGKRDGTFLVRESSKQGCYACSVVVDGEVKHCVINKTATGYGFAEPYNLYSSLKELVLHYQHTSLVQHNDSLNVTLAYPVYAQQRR
active: duvelisib 0.534
inactive: alvocidib 0.032 | Tubastatin A -0.037 | [1] 0.075 | defactinib -0.066 | [2] -0.039 | encorafenib -0.025 | [3] -0.111 | alisertib 0.078 | [4] 0.023 | gefitinib -0.045 | lapatinib 0.002 | pictilisib 0.374 | crizotinib -0.015 | [5] 0.033 | gandotinib 0.171 | tozasertib 0.039 | doramapimod -0.02 | bafetinib 0.007 | [6] -0.011

PTPN1 (UniProt P18031)
Chain of UniProt P18031 (P18031 whole entry, looked up): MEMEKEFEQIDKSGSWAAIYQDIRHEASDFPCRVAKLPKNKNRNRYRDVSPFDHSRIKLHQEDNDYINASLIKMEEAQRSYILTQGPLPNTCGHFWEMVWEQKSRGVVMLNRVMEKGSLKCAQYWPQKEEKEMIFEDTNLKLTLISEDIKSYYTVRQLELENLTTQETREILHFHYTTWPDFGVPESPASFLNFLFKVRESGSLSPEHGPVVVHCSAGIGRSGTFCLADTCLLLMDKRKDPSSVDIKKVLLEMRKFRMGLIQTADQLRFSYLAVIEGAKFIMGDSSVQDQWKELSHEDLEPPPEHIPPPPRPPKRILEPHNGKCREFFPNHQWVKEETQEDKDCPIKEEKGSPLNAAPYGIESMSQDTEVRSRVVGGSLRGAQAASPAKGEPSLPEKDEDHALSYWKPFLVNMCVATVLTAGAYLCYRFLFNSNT
inactive: alvocidib -0.002 | Tubastatin A -0.048 | [1] 0.018 | defactinib 0.015 | [2] -0.033 | encorafenib -0.003 | [3] 0.014 | alisertib 0.005 | [4] 0.047 | gefitinib 0.014 | lapatinib -0.022 | pictilisib -0.022 | crizotinib -0.031 | [5] -0.042 | duvelisib -0.007 | gandotinib -0.055 | tozasertib 0.069 | doramapimod 0.059 | bafetinib -0.029 | [6] 0.062

PHKG1 isoform 2 (UniProt Q16816)
Chain of UniProt Q16816 (Q16816 whole entry, looked up): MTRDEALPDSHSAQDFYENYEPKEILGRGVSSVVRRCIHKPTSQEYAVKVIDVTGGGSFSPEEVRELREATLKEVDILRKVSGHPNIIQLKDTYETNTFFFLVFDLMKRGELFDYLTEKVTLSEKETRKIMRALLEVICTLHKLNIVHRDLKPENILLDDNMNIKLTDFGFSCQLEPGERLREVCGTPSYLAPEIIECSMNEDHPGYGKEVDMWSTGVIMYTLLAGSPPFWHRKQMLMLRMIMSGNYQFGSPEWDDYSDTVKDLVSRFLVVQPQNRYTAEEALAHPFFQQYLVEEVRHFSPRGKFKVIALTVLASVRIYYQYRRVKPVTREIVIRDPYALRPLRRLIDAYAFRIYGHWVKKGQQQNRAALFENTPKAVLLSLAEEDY
inactive: alvocidib -0.057 | Tubastatin A 0.053 | defactinib 0.196 | [2] -0.118 | encorafenib 0.123 | [3] -0.078 | alisertib -0.185 | [4] 0.763 | gefitinib 0.202 | lapatinib -0.166 | crizotinib 0.305 | [5] -0.553 | duvelisib -0.042 | gandotinib 0.655 | tozasertib -0.172 | doramapimod 0.038 | [6] 0.216
active: [1] 0.929

PPP2R5B (UniProt Q15173)
Chain of UniProt Q15173 (Q15173 whole entry, looked up): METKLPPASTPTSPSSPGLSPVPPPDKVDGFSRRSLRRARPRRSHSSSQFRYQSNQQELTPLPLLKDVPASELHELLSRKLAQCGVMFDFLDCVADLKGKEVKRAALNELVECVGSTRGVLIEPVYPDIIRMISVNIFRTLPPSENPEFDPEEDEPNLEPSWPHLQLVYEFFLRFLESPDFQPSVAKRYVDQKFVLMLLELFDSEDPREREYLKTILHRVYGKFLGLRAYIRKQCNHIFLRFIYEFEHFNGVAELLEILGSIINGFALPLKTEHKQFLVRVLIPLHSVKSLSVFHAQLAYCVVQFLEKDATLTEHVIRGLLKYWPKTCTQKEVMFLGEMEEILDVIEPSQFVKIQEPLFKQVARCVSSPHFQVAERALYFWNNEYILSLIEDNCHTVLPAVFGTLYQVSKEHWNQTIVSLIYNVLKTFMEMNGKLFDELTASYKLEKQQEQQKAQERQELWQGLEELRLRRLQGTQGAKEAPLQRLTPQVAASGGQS
inactive: alvocidib 0.069 | Tubastatin A -0.012 | [1] -0.03 | defactinib -0.091 | [2] -0.056 | encorafenib -0.017 | [4] 0.046 | lapatinib -0.089 | pictilisib -0.064 | crizotinib 0.075 | [5] -0.017 | duvelisib 0.021 | gandotinib -0.168 | tozasertib 0.04 | doramapimod 0.005 | bafetinib 0.054 | [6] -0.036
active: [3] 0.288
